Mdm2 MdmX PPI: inhibitors of human Mdm2-MdmX association, primary screen, cell-based, luminescence, split luciferase, SaOS-2, uHTS; Protein Mdm4 (Homo sapiens) + E3 ubiquitin-protein ligase Mdm2 (Homo sapiens), …; SaOS-2 split-luciferase Mdm2/MdmX complementation; inhibition, % at 8 µM; 3% of 330,000 active; AID 485346, 2010;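 active means inhibition of at least 50% at 8 µM in the primary screen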
Target sequence (O15151 whole entry, looked up): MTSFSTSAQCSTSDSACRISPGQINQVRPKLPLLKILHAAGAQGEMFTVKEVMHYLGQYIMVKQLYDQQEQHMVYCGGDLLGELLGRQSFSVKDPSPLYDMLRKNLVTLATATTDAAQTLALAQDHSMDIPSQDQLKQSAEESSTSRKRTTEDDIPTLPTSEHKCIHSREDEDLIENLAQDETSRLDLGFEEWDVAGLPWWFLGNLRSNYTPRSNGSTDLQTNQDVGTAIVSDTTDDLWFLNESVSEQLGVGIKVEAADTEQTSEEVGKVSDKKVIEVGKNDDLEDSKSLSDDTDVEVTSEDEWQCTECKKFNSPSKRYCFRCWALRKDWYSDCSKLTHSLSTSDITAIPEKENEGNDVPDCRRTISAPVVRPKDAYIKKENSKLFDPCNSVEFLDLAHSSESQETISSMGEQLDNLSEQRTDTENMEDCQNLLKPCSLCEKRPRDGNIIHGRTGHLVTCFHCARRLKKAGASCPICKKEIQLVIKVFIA
Target sequence (Q00987 whole entry, looked up): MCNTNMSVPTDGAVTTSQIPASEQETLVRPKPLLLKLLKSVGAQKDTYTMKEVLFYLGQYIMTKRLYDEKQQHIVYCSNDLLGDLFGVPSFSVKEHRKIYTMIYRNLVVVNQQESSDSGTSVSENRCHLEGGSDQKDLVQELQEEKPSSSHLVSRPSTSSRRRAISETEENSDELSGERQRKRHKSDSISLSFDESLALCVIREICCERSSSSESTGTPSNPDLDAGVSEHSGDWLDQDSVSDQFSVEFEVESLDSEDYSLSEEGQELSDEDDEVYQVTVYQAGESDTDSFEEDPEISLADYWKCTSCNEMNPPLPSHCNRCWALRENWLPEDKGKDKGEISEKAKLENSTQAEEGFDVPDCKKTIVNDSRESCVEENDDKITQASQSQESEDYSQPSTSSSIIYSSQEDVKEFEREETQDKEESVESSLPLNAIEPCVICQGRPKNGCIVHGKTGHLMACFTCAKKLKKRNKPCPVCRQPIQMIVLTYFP
KLF5 inh: KLF5 expression inhibitors, primary screen, DLD-1 cells, luminescence | DLD-1 KLF5 promoter-luciferase reporter | inhibition, % at 5 µM | 0.23% of 290,000 active | AID 1700, 2009;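 active means inhibition above a per-plate limit of that plate's mean compound inhibition plus 3 SD, cut at about 60% in these data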;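 further: 0% = DMSO wells and 100% = LY294002 at 200 µM; higher means less KLF5 promoter-driven luciferase light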
Gli-Sufu block: Gli-Sufu pathway antagonists, primary screen, luciferase luminescence, Sufu-KO-LIGHT cells, uHTS | 0.74% of 340,000 active | inhibition, % at 5 µM | AID 588413, 2011 | Sufu-KO-LIGHT fibroblasts, Gli luciferase reporter luminescence;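 active means inhibition above about 55%, limit read from the data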;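 further: 0% = DMSO-treated cells and 100% = wells with medium but no cells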
697 NFkB inh: inhibitors of PMA/ionomycin-induced NF-kB reporter, 697 cells, primary screen, B-cell NF-kB inhibitor project, cell-based, luminescence, uHTS; 697 B-cell NF-kB luciferase reporter, 16 h; inhibition, % at 4 µM; 0.33% of 330,000 active; AID 435022, 2010; in the data active means inhibition above about 35%
Jurkat NFkB inh: inhibitors of induced NF-kB luciferase reporter, primary screen, TCR NF-kB activation inhibitor project, cell-based, luminescence, uHTS. Jurkat, PMA/ionomycin-induced NF-kB luciferase reporter. inhibition, % at 4 µM. 0.53% of 330,000 active; in the data active means inhibition above about 50%
aSyn 5UTR inh: MLPCN primary screen, SNCA 5' untranslated region; AID 1813, 2009; inhibition, % (tested at 7.5 µM); alpha-synuclein 5'UTR reporter, inhibitor activity; 0.82% of 300,000 active; in the data active means inhibition above about 60%; inconclusive means no clear call, values can overlap the other calls;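 further: H4 neuroglioblastoma cells stably carrying SNCA 5'UTR luciferase fusion; 0% = DMSO wells and 100% = positive control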
Mdm2 MdmX conf: Mdm2-MdmX complex disruptors, retested hits, confirmation, luminescence, single concentration; shares compounds with Mdm2 MdmX PPI; Mdm2-MdmX binding, luminescent assay; inhibition, % at 8 µM; 55% of 10,000 active; in the data active means inhibition above about 40%
FLuc counter: full-length luciferase signal inhibition, confirmation, counter-screen for Mdm2/MdmX interaction inhibitor project, cell-based, single concentration, SaOS-2 | 77% of 6,200 active | inhibition, % at 8 µM | shares compounds with Mdm2 MdmX PPI | SaOS-2 full-length luciferase counterscreen, luminescence;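 active means mean inhibition at 8 µM reaching about 37%, which flags the compound as non-specific, limit read from the data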;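 further: p53-null SaOS-2 cells with luciferase driven by a doxycycline-inducible promoter; compound on cells about two nights before reading with doxycycline added after day one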
* = called active by the depositor; i = inactive; u = inconclusive; x = no result shown. Rows were chosen to be rich in hits. Some 4.1% of all compounds tested hit in one or more screens of this group.

SMILES	Mdm2 MdmX PPI	KLF5 inh	Gli-Sufu block	697 NFkB inh	Jurkat NFkB inh	aSyn 5UTR inh	Mdm2 MdmX conf	others
Cc1ccccc1CNC(=O)C(=O)NCC1OCCCN1S(=O)(=O)c1cccs1 (stereo not given)	10.5	-12.1	-9.6	-0.5	12.0	15.5	x
CC(O)CNCCNCc1c(OCc2ccccc2)ccc2ccccc12 (stereo not given)	31.1	-9.3	-5.0	8.1	-10.7	-21.4	x
Cc1ccc(CCCNC(=O)C2CCC(=O)N(Cc3cccc(F)c3)C2)cc1 (stereo not given)	3.5	-27.2	23.1	-34.1	2.3	-3.2	x
Cc1ccnc(NS(=O)(=O)c2ccc(NS(=O)(=O)c3ccc(Br)cc3)cc2)n1	15.6	-42.1	3.4	14.3	13.5	-37.2	x
OCC1OC(c2ccccc2)OC2COC(c3ccccc3)OC12 (stereo not given)	x	x	8.9	x	x	x	x
O=C1N(c2ccccc2C(F)(F)F)O[C@@]1(c1ccccc1)C1CCCCC1	87.5*	x	11.0	21.0	18.3	x	50.2*	FLuc counter=52.0*
Cn1cnc([N+](=O)[O-])c1S(=O)(=O)c1cccc(Cl)c1	68.3*	-3.5	-2.0	-9.3	8.8	-2.8	34.1	FLuc counter=21.1
O=C(c1ccc(F)cc1)c1ccc(N2CCCCC2)cc1	-120.8	-88.7	-63.6	-91.2	-84.2	-144.5	x
Cc1cccc(C(=O)NC2CCN(CC(=O)Nc3ccccc3Cl)CC2)c1	12.0	-15.8	-19.4	9.1	7.7	14.2	x
Cc1ccc(N(C(=O)CNC(=O)c2ccco2)C(C(=O)NC2CCCC2)c2cccnc2)c(C)c1 (stereo not given)	-2.3	5.5	-11.4	2.0	-16.6	-3.5	x
Cc1ccc(OCCSCc2nnc(NC(=O)Nc3cccc(Cl)c3)s2)cc1	91.5*	-40.3	15.1	-18.6	27.7	-3.9	81.6*	FLuc counter=96.7*
COc1cccc(-c2noc(-c3ccc(Cl)nc3)n2)c1	-73.8	-3.7	-34.2	-85.6	-77.7	-182.1	x
CCN(CC(=O)Nc1ccc2c(c1)OCCO2)S(=O)(=O)c1ccc(F)cc1	5.7	-30.8	24.2	18.4	-8.0	2.3	x
O=C(Nc1ccc(Oc2ccc(NC(=O)Nc3ccc([N+](=O)[O-])cc3)cc2)cc1)Nc1ccc([N+](=O)[O-])cc1	95.2*	-13.5	20.2	10.6	31.5	90.7*	66.4*	FLuc counter=76.0*
COc1ccc(S(=O)(=O)Nc2ccc3c(c2)OCCO3)cc1OC	2.7	-23.6	9.6	-8.4	0.3	-7.4	x
COc1ccc2nc(C)cc(N/N=C/c3cccc(OC)c3O)c2c1	100.3*	2.6	19.0	1.3	-22.5	99.8*	14.6
CC(C)Cn1c(N)c(C(=O)NCC2CCCO2)c2nc3ccccc3nc21 (stereo not given)	52.2*	13.5	39.8	13.3	7.4	41.0	21.4
CCOc1cc(/C=C2/NC(=O)N(CC(=O)Nc3cccc(C)c3)C2=O)ccc1OC	70.2*	-12.2	-1.5	18.6	10.7	36.0	65.2*	FLuc counter=32.2
Cc1cc(NC(=O)c2sccc2C)n(-c2nc3ccccc3[nH]2)n1	58.7*	-26.3	2.1	-12.9	-4.9	25.5	25.6
O=C(CSc1ccccn1)Nc1nonc1[N+](=O)[O-]	94.9*	-11.7	5.0	18.0	12.8	-13.7	79.8*	FLuc counter=29.3
CNC[C@H](CC1CCCCC1)NC[C@H](CO)NCC1(c2ccccc2)CC1	85.8*	-12.7	10.0	8.8	2.6	-40.6	57.8*	FLuc counter=44.6*
Cc1cc(F)ccc1S(=O)(=O)N1CCCOC1CNC(=O)C(=O)NC1CCCCC1 (stereo not given)	11.2	-37.7	-18.3	-13.4	-2.2	-20.6	x
NC(N)=N/N=C/c1ccc2cccc(OCc3ccccc3)c2n1	50.9*	0.9	41.8	-73.6	33.8	-20.9	60.0*	FLuc counter=81.2*
Cc1ccc(NC(=O)CSc2n[nH]c(-c3ccccn3)n2)cc1	43.3	39.7	-14.1	3.8	-3.0	u	x
O=[N+]([O-])c1ccccc1Oc1ccc(S(=O)(=O)N2CCOCC2)cc1	9.5	x	x	0.5	1.6	x	x
SMILES	Mdm2 MdmX PPI	KLF5 inh	Gli-Sufu block	697 NFkB inh	Jurkat NFkB inh	aSyn 5UTR inh	Mdm2 MdmX conf	others
CCOC(=O)c1c(NC(=S)N2CCCCC2)sc2c1CCN(C(=O)OCC)C2	72.0*	-27.3	25.6	4.6	-5.4	-22.1	14.7
COc1cc(/C=C/C(=O)c2ccc3c(c2)OCCO3)cc(Br)c1OCC(=O)N(C)C	95.3*	43.3	6.5	-47.3	46.9	i	79.2*	FLuc counter=56.2*
CC1(C2(O)CCCCC2)NCCc2ccccc21 (stereo not given)	13.8	x	-9.1	15.0	-18.5	x	x
COc1cccc2sc(=NC(=O)CCS(=O)(=O)c3ccc(C)cc3)n(C)c12	26.1	x	4.0	15.6	-10.6	19.6	x
O=C(CSc1nc(-c2cccs2)nc2ccccc12)NC1CCS(=O)(=O)C1 (stereo not given)	61.2*	x	x	21.1	-13.6	x	0.9
Cc1cc(Nc2ccc(F)cc2F)n2ncnc2n1	14.3	-1.2	-5.0	9.3	12.1	4.7	x
Cc1ccc(NC(=O)c2sc(Cl)nc2C)c(C)c1	-11.9	-22.0	3.9	12.6	-2.3	-14.1	x
NS(=O)(=O)c1cccc(NC(=O)COC(=O)Cc2n[nH]c(=O)c3ccccc23)c1	-23.5	x	2.2	10.9	6.1	x	x
Cc1cc(N2O[C@]34C=C[C@]25C[C@@H](O)CC[C@]5(C)C3CC[C@]2(C)[C@@H]([C@H](C)/C=C/[C@H](C)C(C)C)CC[C@H]24)no1 (stereo not given in full)	90.7*	x	2.7	-36.9	x	x	-49.8
COCCn1c(N)c(C(=O)NCC2CCCO2)c2nc3ccccc3nc21 (stereo not given)	-15.1	-16.6	14.3	-2.5	-3.8	27.6	x
Cn1c(=O)c2c(SCc3cccc(C(F)(F)F)c3)nc(-c3ccco3)nc2n(C)c1=O	82.7*	-14.1	8.6	-7.7	-7.2	36.1	-9.4
CC(C)C[C@H](NC(=O)c1nc[nH]c1C(=O)N[C@@H](CC(C)C)C(=O)OCc1ccccc1)C(=O)OCc1ccccc1	57.9*	-12.4	41.5	2.0	10.1	15.1	-0.1
COc1cc(C(=O)/C=C/c2cccnc2)c([N+](=O)[O-])cc1OC	54.6*	x	1.4	11.1	17.3	-20.7	19.8
Cc1ccccc1CN1CCN(C(=O)CC(C)C)CC1	11.8	14.4	-13.4	3.0	6.4	7.0	x
O=C1Nc2ccccc2N(O)N1c1cc(-c2ccc(Cl)cc2)[nH]n1	7.8	-8.7	-18.6	2.5	-10.2	1.1	x
